Source: PubChem BioAssay (NCI)
About 83,000 compounds went through this panel and 20% of them were active in at least one assay; those are over-represented in the sample as a whole.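 Compound tested at a single concentration for 48 hours in 96-well plates; a percent growth value below 10 was scored as active.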 Unmarked numbers belong to inactive results. Calls of active or inactive are those of the source.

Assays:
Experiment in all cases: NCI-60 one-dose screen, 48 h (100 = growth as untreated, 0 = no growth, -100 = all killed)
Settings in all cases: 10 µM unless noted
[1] = tested on: HCT-15 colon
[2] = tested on: HT29 colon
[3] = tested on: SNB-75 CNS
[4] = tested on: SNB-19 CNS
[5] = tested on: U251 CNS
[6] = tested on: PC-3 prostate
[7] = tested on: SK-MEL-5 melanoma
[8] = tested on: UACC-62 melanoma
[9] = tested on: LOX IMVI melanoma
[10] = tested on: SK-MEL-28 melanoma

SMILES | growth [1] | growth [2] | growth [3] | growth [4] [%] | growth [5] | growth [6] | growth [7] | growth [8] | growth [9] | growth [10] [%]
O=C(CSc1nc2ccc([N+](=O)[O-])cc2[nH]1)Nc1ccc([N+](=O)[O-])cc1 | 22.9% | 13.1% | 29.7% | 12.4 | 13.7% | 12.7% | -12.7% (active) | 2.77% (active) | 23.5% | 30.7
COc1ccc(Nc2ncc(Br)c(NCCCNC(=O)c3cccs3)n2)cc1 | 34.5% | 51.6% | 48.9% | 56.8 | 52.7% | 42.1% | 69.5% | 45.7% | 14.6% | 68.4
O=C1/C(=C/c2cn(-c3ccccc3)nc2-c2ccccc2)SC(=S)N1C1CCCCC1 | 109% | 111% | 99.2% | 96.9 | 107% | 96.3% | 100% | 92.6% | 91% | 101
CCN(CC)CCCCCNc1cc(OC(=O)c2ccc(Cl)cc2)cc2cccnc12 | 97.7% | 87.6% | 89.5% | 103 | 105% | 88.8% | 105% | 98% | 106% | 116
O=C(OC(CO)C(=O)NC12CC3CC(CC(C3)C1)C2)c1ccc(Cl)cc1 (stereo not given) | 99.4% | 100% | 102% | 98.8 | 96.7% | 98.6% | 98.3% | 96.6% | 101% | 108
Fc1cc2c(cc1Cl)N(c1ncnc3ccc(-c4ccc5n[nH]nc5c4)cc13)CC2 | 95.7% | 95% | 22.1% | 80 | 86.9% | 71.1% | 91.2% | 78.7% | 86% | 86.9
CCOC(=O)C1=C(c2ccccc2)N=C2SC=C(c3ccc(Cl)cc3)N2C1c1ccc(Br)cc1 (stereo not given) | 80.8% | 82.2% | 81.7% | 85.4 | 85.8% | 40.6% | 67.7% | 67.7% | 84.8% | 98.3
OB1OCc2cc(/C=C/c3cccc(C(F)(F)F)c3)ccc21 | 17.8% | 25.9% | -19.3% (active) | 20.8 | 0.414% (active) | 23.6% | -14.1% (active) | 19.9% | -72.5% (active) | 45.5
CC(=O)/C(=C\c1c(-c2ccccc2)[nH]c2ccccc12)S(C)(=O)=O | 19.3% | 4.54% (active) | -28.8% (active) | 23.2 | 15.3% | 21.6% | -6.28% (active) | 17.5% | 33.1% | 34.4
N#Cc1c(-c2ccccc2)[nH]c2ncc(-c3ccccc3)n2c1=O | 93.5% | 106% | 78.8% | 105 | 93.1% | 74.6% | 87.7% | 87.8% | 86.8% | 102
COC(=O)CC[C@H](C)[C@H]1CC[C@H]2[C@@H]3CC[C@@H]4CC5(CC[C@]4(C)[C@H]3CC(=O)[C@]12C)Nc1ccccc1NC5=NC(C)(C)C (stereo not given in full) | 51.4% | 69.8% | 71.1% | 81.5 | 48.3% | 56.5% | 77.5% | 57.9% | 47.4% | 89.2
COc1ccc(-c2nn(-c3cccc(Cl)c3)cc2-c2cc(-c3ccc(Br)cc3)nc(N)n2)cc1 | 81.4% | 86% | 96.9% | 95.2 | 97.5% | 80% | 94.6% | 85% | 98.7% | 103
N#CC1=C(N)Oc2c(sc3c(Br)cccc23)C1c1ccc(Cl)cc1 (stereo not given) | 8.47% (active) | -14.2% (active) | 4.29% (active) | 37 | 7.28% (active) | 17.3% | 17.3% | 10.3% | 23.3% | 44.8
Cc1ccc(-c2nc(N3CCCNCC3)c3oc(-c4ccc(C)cc4)nc3n2)cc1 | -72.9% (active) | -87.1% (active) | 97.7% | 58.2 | -92.4% (active) | -89.5% (active) | 88.1% | 92% | -79.3% (active) | 89.8
COc1ccc(C(O)c2cc3c(N)c(C(=O)Nc4cccc(Br)c4)sc3nc2C)cc1 (stereo not given) | 7.7% (active) | 8.32% (active) | 24.4% | 24.6 | 15.7% | 15.6% | -72.9% (active) | 13.5% | 15.5% | 50.7
O=C(CN1C(=O)S/C(=C\C(Cl)=C\c2ccccc2)C1=O)NCCc1ccc(O)cc1 | 0.727% (active) | 16.6% | 22% | 34.3 | 19.3% | 24.7% | 46% | 8.67% (active) | -51.5% (active) | 20.7
O=C(N/N=C/c1c(Cl)cccc1Cl)c1cccnc1Nc1cccc(C(F)(F)F)c1 | 26% | 40.4% | 63.1% | 27.7 | 16.4% | 24.3% | 20.5% | 17.2% | 25.8% | 107
Cc1ccc(-c2nc([P+](c3ccccc3)(c3ccccc3)c3ccccc3)c(S(=O)(=O)c3ccc(C)cc3)o2)cc1 | 4.17% (active) | 0% (active) | -11.3% (active) | 53.5 | 3.23% (active) | 11.2% | 48.7% | 26.1% | -31.7% (active) | 24.6
O=c1c2cnn(-c3ccccc3)c2n2c(CN3CCOCC3)nnc2n1-c1ccccc1 | 101% | 74.9% | 98% | 106 | 89.4% | 78.2% | 102% | 98% | 96.9% | 107
Cn1ccnc1C(=O)/C=C/c1ccc(C(=O)Nc2ccccc2O)cc1 | 7.09% (active) | 24.7% | 46.2% | 14.3 | 5.29% (active) | 23.5% | 89.3% | 50.6% | -18% (active) | 73.4
COCCn1cc(-c2nc(-c3cc4cccnc4[nH]3)cs2)c2cc(OC)ccc21 | 20.3% | 30.9% | 9.81% (active) | 61.6 | 32.8% | 10.4% | 39.1% | 49.8% | 33.2% | 62.8
CC1(C)CC(=O)C2=C(C1)N(c1ccc(OC(F)(F)F)cc1)C(N)=C(C#N)C2c1ccc(Br)cc1F (stereo not given) | 71.4% | 79.7% | 54.1% | 34.4 | 56.2% | 51.9% | 92.9% | 78.5% | 54.5% | 90.8
CCOC(=O)c1csc(NC(=O)COc2ccc(/C=C3\Oc4ccccc4C3=O)cc2)n1 | 113% | 106% | 81.3% | 87.9 | 91.1% | 96.2% | 98.7% | 79.6% | 78.3% | 112
CC(C)(C)CC(C)(C)NC(=O)Nc1ncccc1OCc1ccccc1 | 86.2% | 80.9% | 91.5% | 95.9 | 96.4% | 82.4% | 92.8% | 81.4% | 90.7% | 103
CC(=O)c1c(C)nc(SCC(=O)Nc2cccc(O)c2)n1-c1ccc(Cl)cc1 | 95% | 102% | 62.8% | 92 | 91.9% | 89.6% | 93.2% | 75.3% | 104% | 106
COc1ccc(/C=C/C(=O)c2cccc(OCCCCOc3cccc(C(=O)/C=C/c4ccc(OC)c(OC)c4)c3)c2)cc1OC | 80.9% | 92% | 67.8% | 81.6 | 84.8% | 67% | 9.83% (active) | 57.7% | 61.7% | 86
O=C(O)CCN1C(=O)/C(=C/C(Cl)=C/c2ccccc2)SC1=S | -50.3% (active) | 10.1% | 13.2% | 34.5 | 20.8% | 47% | 38.9% | 16.1% | -32.4% (active) | 13.9
